D1 antagonist: Antagonist of Human D 1 Dopamine Receptor: qHTS. D(1A) dopamine receptor (Homo sapiens), P21728. HEK293 TREx D1 cells, calcium flux, dopamine EC80; stronger effect = lower value. activity change, negative = inhibition, % at 10 µM. 360,000 tested, 3.2% active. AID 504652, 2011; in the data active = activity change below about -30%
Target sequence (P21728 whole entry, looked up): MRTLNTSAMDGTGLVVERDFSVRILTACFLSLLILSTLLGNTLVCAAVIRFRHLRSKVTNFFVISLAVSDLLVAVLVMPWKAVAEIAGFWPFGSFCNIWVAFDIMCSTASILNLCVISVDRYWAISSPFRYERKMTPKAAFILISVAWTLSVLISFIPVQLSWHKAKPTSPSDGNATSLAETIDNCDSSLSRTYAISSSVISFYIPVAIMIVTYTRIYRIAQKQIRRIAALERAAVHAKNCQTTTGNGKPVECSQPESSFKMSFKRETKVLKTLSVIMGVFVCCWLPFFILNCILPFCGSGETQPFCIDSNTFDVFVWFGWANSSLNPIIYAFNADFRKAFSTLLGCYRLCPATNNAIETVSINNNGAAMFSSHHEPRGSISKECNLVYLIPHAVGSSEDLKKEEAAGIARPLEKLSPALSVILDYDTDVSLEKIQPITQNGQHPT
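Allosteric or orthosteric antagonism assessed as attenuation of the calcium response to EC80 dopamine, added 180 s after compound, in induced HEK293 Trex D1 cells loaded with no-wash calcium dye.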
D3 ag: qHTS of D3 Dopamine Receptor Agonist: qHTS | 410,000 tested, 0.58% active | max activation, % | D3R DiscoveRx beta-arrestin cells, luminescence, 90 min; in the data active = max activation above about 30%
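Agonist mode: compounds and dopamine controls were applied to plated cells for 90 min at 37 degrees C after an overnight attachment at 1500 cells/well. Luminescent read-out followed 30 - 60 minutes at room temperature with DiscoveRx detection reagent.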
D1 agonist: Allosteric Agonists of the Human D1 Dopamine Receptor: qHTS; HEK293 T-REx D1 cells, calcium flux, agonist mode; 360,000 tested, 1% active; activation, % at 2 µM; in the data active = activation above about 30%
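Tetracycline-induced HEK293 TREx D1 cells, force-coupled to calcium signalling, were dye-loaded with a no-wash calcium kit. Compound was pin-added after a 10 s baseline. Fluorescence was read kinetically at 1 cycle/s for 180 s, with calcium rises flagged as agonism.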
D1 PAM: Potentiators of Human D1 Dopamine Receptor: qHTS; D(1A) dopamine receptor (Homo sapiens), P21728; HEK293 TREx D1 cells, calcium flux, dopamine EC20 potentiation; potentiation, % at 10 µM; 360,000 tested, 0.036% active; AID 504651, 2011; in the data active = potentiation above about 30%
DRD3 antagonist: qHTS of D3 Dopamine Receptor Antagonist: qHTS; max response, negative = inhibition, %; 360,000 tested, 2.5% active; D3R cells, DiscoveRx beta-arrestin luminescence, antagonist mode; stronger effect = lower value; in the data active = max response below about -50%
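Cells expressing the human receptor were seeded at 1500 cells/well, incubated overnight at 37 degrees C in 5% CO2, then exposed to library compounds with dopamine controls for 90 minutes at 37 degrees C before luminescent detection.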
Of the large screens only hits and unclear results are named; the others gave an inactive call; ! = a repeat was not active. In the library only some 6% were active in any assay of this set; here they are far more common.

FC(F)(F)c1nnc2ccc(N3CCCC3)nn12	none
CCOC(=O)c1c(-c2ccccc2)oc2cc(Br)c(OCc3ccccc3)cc12	none (no result: DRD3 antagonist)
COc1ccc(N=C2NC(=O)S/C2=C\c2ccc(N(C)C)cc2)cc1	D1 agonist 67.4, DRD3 antagonist -66.0
O=C(Cn1nc(-c2ccc(Cl)cc2)ccc1=O)NCc1ccccc1Cl	none (no result: DRD3 antagonist)
COc1cc2c(c(O)c1OC)-c1c(cc(OC)c(OC)c1OC)C[C@@H](C)[C@@H](C)C2	D1 antagonist -40
COc1ccc(N=Cc2nc(-c3ccco3)oc2O)cc1	DRD3 antagonist -51.7
COc1ccc(OC)c(C2=C[N+](=O)C(C)(C)C(C)(C)N2[O-])c1	D1 PAM 54
Nc1c(Br)cc(Br)c2cccnc12	none (no result: D3 ag, DRD3 antagonist)
COc1cccc(CN(C(=O)c2oc3ccccc3c2C)C2CCS(=O)(=O)C2)c1 (configuration not stated)	none (no result: DRD3 antagonist)
O=C1O[C@@H](c2ccccc2)C[C@@H](O)C(=O)CCc2ccccc21	none (no result: D1 antagonist, D1 agonist, D1 PAM)
CC1CCCCC12NC(=O)N(CC(=O)N1CCN(S(=O)(=O)Cc3ccccc3)CC1)C2=O (configuration not stated)	D1 antagonist -35.3
CC(C)(C)c1ccc(/C=C/C(=O)Nc2ccc(S(N)(=O)=O)cc2)cc1	D1 agonist 33.1 (no result: DRD3 antagonist)
COc1ccc(CNc2nc3ccccc3n2C)c(OC)c1	D1 antagonist -40
COc1ccc(NC(=O)CSc2nnnn2C)c([N+](=O)[O-])c1	none
Cc1ccc(NS(=O)(=O)c2ccc(C(=O)NC3CCN(Cc4ccccc4)CC3)cc2)cc1	DRD3 antagonist -68 (no result: D1 antagonist, D1 agonist, D1 PAM)
Nc1cc2c3c(cccc3c1)C(=O)N(CCN1CCCC1)C2=O	D1 agonist 56
CCN(CC)C(=O)[C@H]1CC(CC(=O)NCCc2ccccn2)C(=O)N2CCc3c([nH]c4ccc(OC)cc34)[C@]12C (some centres not stated)	none (no result: D1 antagonist, D1 agonist, D1 PAM)
O=[N+]([O-])c1ccccc1S(=O)(=O)Nc1nc2ccccc2s1	none
O=C(NCCCN1CCOCC1)c1c(F)cccc1F	none
COc1ccccc1-c1nc(SCC(=O)Nc2ccc(C)c(C)c2)n[nH]1	none (no result: DRD3 antagonist)
Oc1ccccc1N1CCN(Cc2ncc(-c3ccccc3)o2)CC1	DRD3 antagonist -58
O=C(NCC1COc2ccccc2O1)c1cccc(S(=O)(=O)N2CCOCC2)c1 (configuration not stated)	DRD3 antagonist -61
CCOC(=O)c1c(CC(C)C)csc1/N=C/C1C(=O)CC(C)(C)CC1=O	D1 agonist 32.4
COc1ccc(C(=O)COC(=O)CN2C(=O)C3C4C=CC(C5CC45)C3C2=O)cc1 (configuration not stated)	D1 antagonist -32.7
CC1CCCN(CCOCCOc2ccc(Cl)cc2Br)C1 (configuration not stated)	DRD3 antagonist -99.6
O=C(Nc1ccc(Cl)cn1)c1cccc(S(=O)(=O)N2CCCCC2)c1	D1 agonist 31 (no result: D1 PAM)
COc1ccc(OCC(=O)NNC(=O)c2cccc(O)c2)cc1	none
CC(=O)Oc1ccccc1Cn1c(C)c(C(=O)N(C)Cc2ccc(F)cc2)sc1=O	none (no result: D1 antagonist, D1 agonist, D1 PAM)
COc1cc(C)ccc1OCCSc1nc2ccc(NC(=O)c3cccs3)cc2s1	none (no result: DRD3 antagonist)
CC(NC(=O)COC(=O)c1ccco1)c1ccccc1 (configuration not stated)	none
CCOc1ccc2[nH]c(=O)c(CN(CC3CCCN3CC)C(=O)NCc3ccccc3)cc2c1 (configuration not stated)	D1 antagonist -50
Cc1oc(-c2nc3ccccc3n2C)cc1C(=O)c1ccccc1	DRD3 antagonist -60
O=S(=O)(c1ccc(OCC(O)CN2CCc3ccccc3C2)cc1)N1CCOCC1 (configuration not stated)	DRD3 antagonist -57
Cn1c(=O)c2c(nc(CN3CCOCC3)n2CCCc2ccccc2)n(C)c1=O	none
O=C(Nc1ccc(F)cc1)C(Sc1nc2ccccc2[nH]1)c1ccccc1 (configuration not stated)	D1 antagonist -42
CC(=O)c1ccc(NC(=O)/C=C/c2ccc(C)cc2)cc1	none
Cc1cccc(CSc2cn(CC(=O)N3CCOCC3)c3ccccc23)c1	D1 antagonist -33!
Cc1ccc(Cn2c(SCC(=O)NCc3ccc(Cl)cc3)nc3ccsc3c2=O)cc1	none (no result: DRD3 antagonist)
O=c1c(O)c(-c2cccs2)oc2ccccc12	D1 agonist 252, DRD3 antagonist inconclusive

High-throughput results: PubChem, National Center for Advancing Translational Sciences (NCATS)
